Data: PubChem BioAssay AID1159580 (chemical genetic matrix, 2015)
Values joined by “and” are separate entries in the source; they are usually repeats but may differ in a detail not shown here. Identical values can stand only once. In all, about 5,500 compounds went through this assay and about 2,000 (36%) were called active. Another 18% or so got no clear call; they are omitted. No stated cut-off is given here; in the data, active means normalized growth mostly below about 0.91 (no sharp cut-off); inconclusive means no clear call, values can overlap the other calls; inactive means mostly above about 0.92. The list shows a part of the results.

Assay: chemical genetic growth profiling, strain panel (AID 1159580);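 further: tested at 20 µM; growth read once vehicle control cultures reached saturation at 30 °C; 1 = growth at the plate median or of vehicle wells; lower values mean less growth of the strain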
Conditions: S. cerevisiae deletion strains, growth OD

Measured: normalized growth

COc1ccc2c3c([nH]c2c1)C(C)=NCC3
inactive: locus YAL013W, strain DEP1, hits give low values 1.01 | locus YAL021C, strain ccr4, hits give low values 0.997 | locus YAL026C, strain drs2, hits give low values 1.02 | locus YAL030W, strain snc1, hits give low values 1.01 | locus YBL061C, strain skt5, hits give low values 1.01 | locus YBR009C, strain hhf1, hits give low values 0.989 | locus YBR021W, strain FUR4, hits give low values 1.01 | locus YBR023C, strain chs3, hits give low values 0.999 | locus YBR171W, strain sec66, hits give low values 1.01 | locus YBR229C, strain ROT2, hits give low values 1 | locus YBR231C, strain swc5, hits give low values 0.997 | locus YBR279W, strain paf1, hits give low values 1.01 | locus YCL016C, strain dcc1, hits give low values 1 | locus YCL029C, strain bik1, hits give low values 0.984 | locus YCL069W, strain vba3, hits give low values 1.01 | locus YCR088W, strain abp1, hits give low values 1.01 | locus YDL005C, strain med2, hits give low values 0.99 | locus YDL035C, strain GPR1, hits give low values 1.02 | locus YDL040C, strain nat1, hits give low values 0.986 | locus YDL074C, strain BRE1, hits give low values 1 | locus YDL101C, strain DUN1, hits give low values 1.01 | locus YDL134C, strain PPH21, hits give low values 1 | locus YDL185W, strain tfp1, hits give low values 0.975 | locus YDL192W, strain arf1, hits give low values 0.993 | locus YDR001C, strain nth1, hits give low values 1.02 | locus YDR069C, strain doa4, hits give low values 0.992 | locus YDR101C, strain arx1, hits give low values 0.986 | locus YDR137W, strain rgp1, hits give low values 1.01 | locus YDR150W, strain NUM1, hits give low values 1.01 | locus YDR159W, strain sac3, hits give low values 1 | locus YDR162C, strain NBP2, hits give low values 1 | locus YDR195W, strain ref2 0.954 | locus YDR297W, strain sur2, hits give low values 0.991 | locus YDR318W, strain mcm21, hits give low values 0.983 | locus YDR334W, strain swr1, hits give low values 1.01 | locus YDR335W, strain msn5, hits give low values 1.01 | locus YDR388W, hits give low values 0.983 | locus YDR392W, strain spt3, hits give low values 1.01 | locus YDR502C, strain sam2, hits give low values 0.989 | locus YEL003W, strain gim4, hits give low values 1 | locus YEL037C, strain rad23, hits give low values 1 | locus YEL061C, strain CIN8 (second series), hits give low values 1.03 | locus YEL061C, strain CIN8, hits give low values 1.01 | locus YER015W, strain faa2, hits give low values 0.988 | locus YER016W, strain bim1, hits give low values 1 | locus YER110C, hits give low values 0.981 | locus YER111C, strain swi4, hits give low values 0.993 | locus YER155C, strain BEM2 (second series), hits give low values 0.98 | locus YER155C, strain BEM2, hits give low values 1.01 | locus YER167W, strain BCK2, hits give low values 1.01 | locus YFR010W, strain ubp6, hits give low values 0.999 | locus YGL078C, strain dbp3, hits give low values 0.987 | locus YGL086W, strain mad1, hits give low values 0.991 | locus YGL167C, strain pmr1, hits give low values 0.993 | locus YGL173C, strain kem1, hits give low values 0.984 | locus YGL227W, strain vid30, hits give low values 1 | locus YGL240W, strain doc1, hits give low values 1.01 | locus YGL248W, strain PDE1, hits give low values 1 | locus YGL253W, strain hxk2, hits give low values 1.03 | locus YGR078C, strain PAC10, hits give low values 1 | locus YGR135W, strain pre9, hits give low values 0.988 | locus YGR229C, strain SMI1, hits give low values 1.03 | locus YGR252W, strain gcn5, hits give low values 0.963 | locus YHR013C, strain ard1, hits give low values 0.948 | locus YHR027C, strain rpn1, hits give low values 1.01 | locus YHR030C, strain SLT2, hits give low values 1.01 and 0.978 | locus YHR079C, strain IRE1 (second series), hits give low values 0.992 | locus YHR079C, strain IRE1, hits give low values 1 | locus YHR094C, strain hxt1, hits give low values 0.991 | locus YHR129C, strain ARP1, hits give low values 0.999 | locus YHR142W, strain chs7, hits give low values 1.01 | locus YHR200W, strain rpn10, hits give low values 0.982 | locus YIL066C, strain RNR3, hits give low values 1.01 | locus YIL073C, strain SPO22, hits give low values 1.03 | locus YIL125W, strain kgd1, hits give low values 0.988 | locus YIR030C, strain dcg1, hits give low values 0.988 | locus YJL092W, strain hpr5, hits give low values 1.02 | locus YJL095W, strain BCK1 (second series), hits give low values 1 | locus YJL095W, strain BCK1, hits give low values 1.02 and 0.991 | locus YJL115W, strain asf1, hits give low values 0.994 | locus YJL129C, strain trk1, hits give low values 1.02 | locus YJL134W, strain LCB3, hits give low values 1 | locus YJL154C, strain vps35, hits give low values 1 | locus YJL164C, strain tpk1, hits give low values 1 | locus YJL166W, strain qcr8, hits give low values 1 | locus YJL168C, strain set2, hits give low values 0.986 | locus YJL187C, strain SWE1 (second series), hits give low values 1.01 | locus YJL187C, strain SWE1, hits give low values 0.993 | locus YJR043C, strain POL32, hits give low values 0.982 | locus YJR066W, strain TOR1, hits give low values 0.929 | locus YJR075W, strain HOC1, hits give low values 1.01
